The source of these data is PubChem BioAssay.

Values joined by “and” are separate entries in the source; they are usually repeats but may differ in a detail not shown here. Equal entries are not always repeated. Records with an inconclusive call do not appear. Active and inactive are the calls of the source. Unless noted, no rule for the calls is given here.

Experiment [1] can be described thus: circadian clock period modulators, cell-based, LOPAC library, luminescence reporter (AID 2774).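 Also: values are relative to mean of DMSO wells on each plate.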 Particulars: circadian reporter cells, at 7 µM, actives lie on both sides.
Experiment [2] concerns Hepatitis C virus NS3 helicase. The experiment can be described thus: HCV NS3 helicase inhibitors, primary screen, biochemical, fluorescence polarization, LOPAC1280 library (AID 687035; in the data active = inhibition above about 37%). Particulars: Purified HCV NS3 helicase, Cy5-dT15 ssDNA binding fluorescence polarization; stronger effect = higher value; concentration not given here. In general terms: Fluorescence polarisation rises when a labelled molecule tumbles more slowly, as on binding a larger partner.

Experiment [3] is described as follows: Cy5 fluorescence quenching or enhancement artefacts, artefact control for HCV NS3 helicase inhibitor project, biochemical, LOPAC1280 (AID 687037). The following applies: Cy5-DNA-NS3h complex fluorescence interference counterscreen. For orientation: A counterscreen serves to expose hits that act by an unwanted route or on another target.
A short description of experiment [4]: sensitizers of A549 cells to miR-34 induction, primary screen, imaging, A549 dox-inducible miR-34, nuclei and caspase counts (AID 1347080;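 active = compounds whose cell count with miR-34 switched on is under 0.7 times the count with it off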). The following applies: A549 miR-34 inducible, Hoechst nuclei count, 48 h.
A short description of experiment [5]: phospholipid biosynthesis inhibitors in animal cells, primary screen, cell-based, LOPAC library, screen 4 (AID 1347384). Particulars: phospholipid biosynthesis inhibition screen, at 10 µM.
A short description of experiment [6]: viability rescue of complex I mutant cybrids, primary screen, cell-based, galactose medium, ATP luminescence (AID 1645843;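 active = z-score of at least 1.8 in each of two replicates, scored against plate mean and spread of sample wells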;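 also: positive z means more ATP and so rescue of galactose-driven cybrid death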). The following applies: complex I mutant cybrid cells, 72 h, stronger effect = higher value.
Experiment [7] in a line: hESC survival regulators, cell-based (AID 493140).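 Also: cells exposed to compounds for four days before counting.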 The following applies: human embryonic stem cell survival screen; stronger effect = higher value.
Experiment [8] in a line: liver-stage malaria parasite growth inhibition, primary screen, cell-based, HepG2, luciferase luminescence, HepG2 viability (AID 624349; in the data active = parasite load remaining mostly below about 12%, no sharp cut-off; inactive = mostly above about 10%;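 also: 100% = mean of DMSO negative control wells on the same plate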). Particulars: P. berghei liver stage in HepG2, luciferase luminescence, concentration not given here; parasite load remaining: stronger effect = lower value; viability: measured here: HepG2 viability without parasites.
The nature of experiment [9]: survival rescue of mitochondrial mutant cells in low glucose, primary screen, MELAS cybrids, Rieske KO mouse fibroblasts, CellTiter-Glo (AID 1508586;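 active = mean z-score across replicates of 1.96 or higher in either the MELAS or the Rieske mutant cell line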;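 also: z relative to plate mean and SD of compound and empty wells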). On the technique in general: ATP-based viability assays read luminescence as a measure of living cells.
The target of experiment [10] is ATP-dependent translocase ABCB1 (Homo sapiens) (UniProt P08183). The experiment can be described thus: MDR1 (ABCB1) efflux transporter inhibition, cell-based (AID 377; in the data active = fluorescence slope change above about 50%). The following applies: MDR1-expressing cells, fluorescent substrate accumulation slope; stronger effect = higher value; concentration not given here.
Sequence of ATP-dependent translocase ABCB1 (Homo sapiens) (P08183 whole entry, looked up): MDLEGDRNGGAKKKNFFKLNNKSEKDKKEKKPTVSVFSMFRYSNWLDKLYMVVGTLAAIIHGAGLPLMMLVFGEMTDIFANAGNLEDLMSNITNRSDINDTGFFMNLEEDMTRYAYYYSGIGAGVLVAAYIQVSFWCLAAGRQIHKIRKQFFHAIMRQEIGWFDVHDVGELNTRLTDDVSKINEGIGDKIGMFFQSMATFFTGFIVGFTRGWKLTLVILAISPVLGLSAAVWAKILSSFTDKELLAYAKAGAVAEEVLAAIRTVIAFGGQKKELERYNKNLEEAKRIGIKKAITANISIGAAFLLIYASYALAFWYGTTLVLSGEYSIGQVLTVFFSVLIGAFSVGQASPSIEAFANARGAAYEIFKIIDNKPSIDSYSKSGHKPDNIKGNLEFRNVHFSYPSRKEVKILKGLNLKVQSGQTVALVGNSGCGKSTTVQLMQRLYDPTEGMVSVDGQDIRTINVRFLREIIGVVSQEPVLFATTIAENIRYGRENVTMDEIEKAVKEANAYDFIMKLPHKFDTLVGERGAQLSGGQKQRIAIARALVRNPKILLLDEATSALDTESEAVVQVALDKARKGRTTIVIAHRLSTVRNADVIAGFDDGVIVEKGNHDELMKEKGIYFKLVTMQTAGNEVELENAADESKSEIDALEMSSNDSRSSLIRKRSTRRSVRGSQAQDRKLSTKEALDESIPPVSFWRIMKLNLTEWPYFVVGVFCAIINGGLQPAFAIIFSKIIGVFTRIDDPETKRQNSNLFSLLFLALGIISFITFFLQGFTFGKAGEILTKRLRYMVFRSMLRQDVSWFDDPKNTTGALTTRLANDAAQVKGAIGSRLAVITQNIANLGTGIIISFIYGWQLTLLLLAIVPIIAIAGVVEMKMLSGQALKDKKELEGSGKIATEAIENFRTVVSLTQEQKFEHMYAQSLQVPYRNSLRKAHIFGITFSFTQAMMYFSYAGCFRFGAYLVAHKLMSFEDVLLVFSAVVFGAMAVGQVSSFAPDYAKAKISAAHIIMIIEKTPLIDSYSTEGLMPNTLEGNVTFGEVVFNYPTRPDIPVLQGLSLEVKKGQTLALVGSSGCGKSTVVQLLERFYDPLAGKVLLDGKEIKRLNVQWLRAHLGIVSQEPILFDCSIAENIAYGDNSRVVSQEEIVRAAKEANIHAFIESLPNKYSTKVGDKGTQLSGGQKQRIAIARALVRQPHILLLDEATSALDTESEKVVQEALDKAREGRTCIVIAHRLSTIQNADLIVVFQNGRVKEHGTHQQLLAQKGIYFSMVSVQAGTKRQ
Where [11] appears, read: stronger effect = lower value, cell number ratio, induced over uninduced.
[12] abbreviates: measured here: relative caspase fold change +Dox/-Dox.
[13] abbreviates: measured here: total cells with miR-34 induction, stronger effect = lower value.
The mark [14] stands for this setting: measured here: total cells without miR-34 induction.
Where [15] appears, read: MELAS cybrid survival, CellTiter-Glo 48 h, stronger effect = higher value.
Setting [16] is: Rieske KO mouse fibroblast survival, CellTiter-Glo 72 h.

A word on the inhibition: it is the change of the read-out against control, counted positive when it falls. In the case of `NC1CONC1=O` (stereo unspecified), the period change in experiment [1] is -0.095 h (inactive). The inhibition in experiment [2] was -2% (inactive). Further, the fluorescence ratio (interference) in experiment [3] is 1 (inactive). Also, the fold change in experiment [4] (setting [11]) was 1.01 (inactive) and 0.986 (inactive); in [4] (setting [12]), 2.01 and 1.56. For the same molecule, the cell count in experiment [4] (setting [13]) was 10700 and 9620; in experiment [4] (setting [14]), 10600 and 9760. The molecule was called inactive in experiment [5]. Further, the z-score in [6] is 0.065 (inactive) and 0.91 (inactive).

For `CNC(=O)[C@H]1O[C@@H](n2cnc3c(NCc4cccc(I)c4)ncnc32)C(O)[C@H]1O` (stereo partly specified), in [1], the period change was -0.015 h (inactive). Moreover, in experiment [2], the inhibition was -2% (inactive). Also, the fluorescence ratio (interference) in experiment [3] was 0.9 (inactive). Moreover, the fold change in experiment [4] (setting [11]) was 1.05 (inactive) and 1.03 (inactive); in experiment [4] (setting [12]) it was 0.68 and 1.21. Besides, the cell count in experiment [4] (setting [13]) was 10000 and 5680; in experiment [4] (setting [14]) it was 9560 and 5540. The outcome in experiment [5] was inactive. For the same molecule, the z-score in [6] is 2.43 (active).

As a reminder, the viability is a read-out of living cells in per cent, often relative to untreated cells. Take `CNCC(O)C(O)C(O)C(O)CO` (stereo unspecified): the survival in [7] was 4.5 (inactive). In experiment [8], the parasite load remaining is 95.3% (inactive). In addition, in [8], the viability was 101%. The fold change in experiment [4] (setting [11]) is 0.893 (inactive) and 0.901 (inactive); in [4] (setting [12]), 1.03 and 1.16. Also, the cell count in experiment [4] (setting [13]) was 8100 and 7840; in experiment [4] (setting [14]) it was 9080 and 8700. In addition, the z-score in [9] (setting [15]) is -0.226 (inactive); in [9] (setting [16]) it was 0.0963.

Turning to `C[C@H]1[C@H](NC(=O)/C(=N\OC(C)(C)C(=O)O)c2csc(N)n2)C(=O)N1S(=O)(=O)O`, the survival in experiment [7] is 21.6 (inactive). The parasite load remaining in experiment [8] was 29.2% (inactive) and 123% (inactive) and 17.7% (inactive). Also, in experiment [8], the viability is 47.3% and 89% and 68%. The fold change in experiment [4] (setting [11]) is 0.907 (inactive) and 0.865 (inactive); in [4] (setting [12]), 1.09 and 1.14. Moreover, the cell count is 8940 and 9450 in [4] (setting [13]); 9850 and 10900 in [4] (setting [14]). Besides, the z-score in experiment [9] (setting [15]) was 0.296 (inactive) and 0.337 (inactive); in experiment [9] (setting [16]), 0.0689 and -0.343; in [6], 0.06 (inactive).

For the molecule `COc1cc(CNC(=O)CCCCCCC(C)C)ccc1O`, in experiment [1], the period change is 0.135 h (inactive). Also, the inhibition in experiment [2] was -5% (inactive). The fluorescence ratio (interference) in experiment [3] was 1 (inactive). The fold change in experiment [4] (setting [11]) was 1.08 (inactive) and 1.04 (inactive); in [4] (setting [12]) it was 0.866 and 1.07. For the same molecule, the cell count was 10600 and 5720 in experiment [4] (setting [13]); 9840 and 5480 in experiment [4] (setting [14]). The outcome in experiment [5] was inactive. In addition, the z-score in [6] was -0.085 (inactive).

Take `N#C/C(=C\c1ccc(-c2cc(Cl)ccc2Cl)o1)C(=O)Nc1cccc2ncccc12`: the inhibition in experiment [2] is -12% (inactive). Moreover, the fluorescence ratio (interference) in [3] is 0.8 (active). The fold change is 1.06 (inactive) and 0.955 (inactive) in experiment [4] (setting [11]); 0.614 and 1.48 in experiment [4] (setting [12]). Further, the cell count in experiment [4] (setting [13]) is 1870 and 5590; in experiment [4] (setting [14]) it was 1750 and 5850. Besides, the call in [5] was inactive. The z-score in [6] was 0.46 (inactive).

For the molecule `CC(C)(C)c1onc(OCP(=O)(O)O)c1CC(N)C(=O)O` (stereo unspecified), in experiment [1], the period change was -0.03 h (inactive). The inhibition in [2] was -3% (inactive). Moreover, the fluorescence ratio (interference) in [3] was 0.9 (inactive) and 1 (inactive). For the same molecule, the fold change was 1.04 (inactive) and 0.947 (inactive) in experiment [4] (setting [11]); 1.07 and 1.18 in experiment [4] (setting [12]). Also, the cell count in experiment [4] (setting [13]) was 10900 and 10600; in experiment [4] (setting [14]) it was 10500 and 11200. In addition, the result in [5] was inactive. Further, the z-score in [6] was 0.82 (inactive) and 0.145 (inactive).

As for `CCCCCC(O)CCCC(=O)O` (stereo unspecified), in experiment [1], the period change was -0.17 h (inactive). Also, the inhibition in experiment [2] is -4% (inactive). For the same molecule, the fluorescence ratio (interference) in experiment [3] is 1 (inactive). For the same molecule, the fold change in experiment [4] (setting [11]) was 0.96 (inactive) and 0.942 (inactive); in experiment [4] (setting [12]) it was 0.791 and 1.2. In addition, the cell count is 9800 and 6140 in experiment [4] (setting [13]); 10200 and 6510 in [4] (setting [14]). The call in [5] was inactive. The z-score in experiment [6] was 0.165 (inactive).

In the case of `CCCCC[C@H](O)/C=C/[C@@H]1[C@@H](C/C=C\CCCC(=O)O)[C@@H](O)C[C@H]1O`, the survival in [7] is 95.3 (inactive). In addition, the parasite load remaining in experiment [8] was 32.1% (inactive). Also, the viability in [8] stood at 102%. For the same molecule, the z-score in experiment [9] (setting [15]) is -0.59 (inactive); in experiment [9] (setting [16]) it was -0.344; in experiment [6], 0.625 (inactive).

For the molecule `CSC(=N)N`, the period change in experiment [1] was -0.11 h (inactive). The inhibition in experiment [2] was -4% (inactive). The fluorescence ratio (interference) in experiment [3] was 1 (inactive). The fold change in experiment [4] (setting [11]) was 1 (inactive) and 0.925 (inactive); in [4] (setting [12]), 1.64 and 1.46. The cell count in [4] (setting [13]) is 10600 and 5770; in [4] (setting [14]), 10500 and 6230. The result in [5] was inactive. The z-score in experiment [6] was 0.095 (inactive).

Take `CCN(CC)CCOc1ccc(/C(=C(/Cl)c2ccccc2)c2ccccc2)cc1`: the fluorescence slope change in experiment [10] is 69.8% (active). The survival in experiment [7] was 1.25 (inactive). Moreover, the parasite load remaining in experiment [8] was 5.86% (inactive) and 13.7% (inactive) and 1.37% (inactive). The viability in experiment [8] is 83.4% and 76% and 71%. For the same molecule, the fold change in [4] (setting [11]) is 0.802 (inactive) and 0.892 (inactive); in [4] (setting [12]), 1.39 and 1.34. Moreover, the cell count was 7010 and 7690 in [4] (setting [13]); 8740 and 8620 in [4] (setting [14]). Further, the z-score is -1.93 (inactive) and -1.91 (inactive) in experiment [9] (setting [15]); -0.316 and -1.39 in [9] (setting [16]); -2.19 (inactive) in experiment [6].

For `C[C@]12C=CC(=O)C=C1CC[C@@H]1C2=CC[C@]2(C)[C@@H](C(=O)CN3CCN(c4cc(N5CCCC5)nc(N5CCCC5)n4)CC3)CC[C@@H]12`, the period change in experiment [1] was 0.075 h (inactive). Also, the inhibition in experiment [2] is -5% (inactive). Besides, the fluorescence ratio (interference) in [3] is 0.9 (inactive). Also, the fold change in experiment [4] (setting [11]) was 0.983 (inactive) and 1.04 (inactive); in experiment [4] (setting [12]), 0.64 and 0.868. Further, the cell count was 8450 and 5900 in [4] (setting [13]); 8600 and 5690 in experiment [4] (setting [14]). For the same molecule, the call in [5] was inactive. Also, the z-score in experiment [6] was 1.27 (inactive).

In the case of `CCCNC1CCc2nc(N)sc2C1` (stereo unspecified), the fold change in [4] (setting [11]) was 0.968 (inactive) and 0.933 (inactive) and 0.946 (inactive); in [4] (setting [12]), 2.07 and 1.64 and 3.69. Further, the cell count in [4] (setting [13]) was 9570 and 9980 and 9760; in experiment [4] (setting [14]), 9890 and 10700 and 10300. The z-score in experiment [9] (setting [15]) is -0.192 (inactive); in experiment [9] (setting [16]), 0.744; in [6], 1.44 (inactive) and 0.095 (inactive).

In the case of `CCCCCCCCCCCCCCCCCCOC[C@H](COP(=O)([O-])OCC[N+](C)(C)C)OC`, the period change in [1] is -0.025 h (inactive). Besides, the survival in [7] is 97.7 (inactive). In [2], the inhibition was 0% (inactive). In [3], the fluorescence ratio (interference) is 1 (inactive). In addition, the fold change is 0.77 (inactive) and 1.03 (inactive) and 1.02 (inactive) in experiment [4] (setting [11]); 1.7 and 0.981 and 0.958 in [4] (setting [12]). Moreover, the cell count is 1920 and 5950 and 5710 in experiment [4] (setting [13]); 2500 and 5760 and 5620 in experiment [4] (setting [14]). The molecule was called inactive in experiment [5]. The z-score in experiment [6] is -0.975 (inactive).

For the molecule `CCCC1CC(C(=O)NC(C(C)Cl)C2OC(SC)C(O)C(O)C2O)N(C)C1` (stereo unspecified), the fold change in [4] (setting [11]) was 0.887 (inactive) and 0.926 (inactive) and 0.928 (inactive); in experiment [4] (setting [12]), 0.463 and 0.824 and 1.2. The cell count was 8440 and 7670 and 9370 in [4] (setting [13]); 9520 and 8280 and 10100 in [4] (setting [14]). Further, the z-score in experiment [9] (setting [15]) is 0.443 (inactive) and -0.35 (inactive) and -0.364 (inactive); in experiment [9] (setting [16]) it was -0.229 and -0.0713 and 0.118; in [6], -0.495 (inactive).
